Source: PubChem (several laboratories)
CSC inhib – blocks cancer stem cells | inhibition, % at 7.5 µM | AID 2717 | cancer stem cell-like cells viability, luminescence | actives 1.1% (n = 300,000); in the data active = inhibition above about 75%; tested in HMLE shEcad cells
Beta cell apopt – beta cell apoptosis inhibition; INS-1E cytokine-induced death, ATP luminescence, 48 h; percent of positive-control rescue, neutral wells zero; protection from apoptosis, % (concentration not given with the values); actives 0.8% (n = 300,000);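 active = Every replicate reaches about 75%, or at least half do and their mean reaches it too, limit read from the data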;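 also: 0% = cytokine-treated negative control wells and 100% = positive control rescue; higher means more ATP so stronger rescue from cytokine killing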
Mdm2 MdmX PPI – inhibitors of human Mdm2/MdmX interaction; O15151+Q00987; SaOS-2 split-luciferase Mdm2/MdmX complementation, luminescence; inhibition, % at 8 µM; actives 3% (n = 330,000); AID 485346;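 active = inhibition of at least 50% at 8 µM in the primary screen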
Target sequence (O15151 whole entry, looked up): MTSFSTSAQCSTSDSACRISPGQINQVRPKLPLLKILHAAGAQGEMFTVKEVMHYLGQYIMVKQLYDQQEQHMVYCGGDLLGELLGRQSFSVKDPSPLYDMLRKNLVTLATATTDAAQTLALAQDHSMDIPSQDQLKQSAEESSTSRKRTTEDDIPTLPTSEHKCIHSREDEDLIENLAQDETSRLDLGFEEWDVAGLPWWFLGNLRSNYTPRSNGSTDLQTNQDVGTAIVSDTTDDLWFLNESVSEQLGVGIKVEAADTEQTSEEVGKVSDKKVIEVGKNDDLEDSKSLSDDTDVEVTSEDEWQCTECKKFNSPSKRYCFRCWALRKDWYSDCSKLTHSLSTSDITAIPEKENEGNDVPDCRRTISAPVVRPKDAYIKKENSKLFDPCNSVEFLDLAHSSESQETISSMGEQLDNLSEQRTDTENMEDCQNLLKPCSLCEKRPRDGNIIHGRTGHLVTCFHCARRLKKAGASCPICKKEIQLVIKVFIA
Target sequence (Q00987 whole entry, looked up): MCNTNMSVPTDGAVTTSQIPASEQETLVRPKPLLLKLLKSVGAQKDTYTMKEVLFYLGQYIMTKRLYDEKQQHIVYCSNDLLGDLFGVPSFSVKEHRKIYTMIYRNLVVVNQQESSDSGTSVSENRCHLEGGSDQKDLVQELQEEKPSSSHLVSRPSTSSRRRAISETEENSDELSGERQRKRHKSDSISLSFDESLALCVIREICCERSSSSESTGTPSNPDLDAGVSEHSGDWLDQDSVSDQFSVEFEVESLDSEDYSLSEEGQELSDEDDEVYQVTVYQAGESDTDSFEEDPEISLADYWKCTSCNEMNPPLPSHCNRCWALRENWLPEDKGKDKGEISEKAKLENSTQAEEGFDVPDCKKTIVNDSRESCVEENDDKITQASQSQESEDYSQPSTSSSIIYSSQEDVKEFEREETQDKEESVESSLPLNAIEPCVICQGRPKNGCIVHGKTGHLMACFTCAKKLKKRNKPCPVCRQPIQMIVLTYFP
GRIN3A LBD mod – NR3A (human) ligand-binding domain modulation. NR3A LBD differential scanning fluorimetry, Tm shift; 0% = protein alone, 100% = glycine-bound protein. Tm shift relative to glycine control, % at 25 µM. actives 2.5% (n = 340,000);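 active = melting temperature shift of at least 10% of the positive control shift, at one fixed dose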
Gli-Sufu antag – blocks Gli-Sufu signaling in a luciferase reporter; Sufu-KO-LIGHT fibroblasts, Gli luciferase reporter luminescence; inhibition, % at 5 µM; actives 0.74% (n = 340,000); AID 588413;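 active = inhibition above about 55%, limit read from the data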;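 also: 0% = DMSO-treated cells and 100% = wells with medium but no cells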
MPTP block – permeability transition pore inhibition; actives 1.4% (n = 360,000); AID 602449; inhibition, % at 10 µM; isolated mouse mitochondria, Ca2+ swelling absorbance, 30 min;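 active = inhibition of 50% or more, scaled per plate between neutral and stimulator controls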;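 also: 0% = DMSO wells given calcium and 100% = 1 mM EGTA wells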
The depositor's hits bear a star. Most compounds without a hit are left out; they make up all but 6.6% or so of the library.

Fc1ccc(-c2cc(C(F)(F)C(F)F)[nH]n2)cc1 was read as CSC inhib 8, Mdm2 MdmX PPI 8, GRIN3A LBD mod 10*, Gli-Sufu antag 18 and MPTP block 11.
`CC(=O)NC(=S)Nc1cccc([N+](=O)[O-])c1` gave CSC inhib 5, Beta cell apopt -1, Mdm2 MdmX PPI 7, GRIN3A LBD mod -1, Gli-Sufu antag 28 and MPTP block -1.
O=C(Nc1ccc2c(c1)OCO2)c1cccs1 was read as CSC inhib 12, Beta cell apopt 9, Mdm2 MdmX PPI -23, GRIN3A LBD mod 11*, Gli-Sufu antag -58 and MPTP block -1.
`Cc1[nH]c2ccccc2c1/C=N/NC(=O)c1cccc([N+](=O)[O-])c1` gave CSC inhib 12, Beta cell apopt -6, Mdm2 MdmX PPI -18, GRIN3A LBD mod -3, Gli-Sufu antag -15 and MPTP block -1.
Screening COc1cc(/C=N/c2oc(-c3ccccc3)cc2C#N)ccc1O returned CSC inhib -10, Beta cell apopt 1, Mdm2 MdmX PPI -8, GRIN3A LBD mod 33*, Gli-Sufu antag -21 and MPTP block 0.
`Cc1ccc(OCC(O)Cn2c3ccccc3c3ccccc32)cc1` (stereo unspecified) gave CSC inhib inconclusive, Beta cell apopt 38, Mdm2 MdmX PPI 42, GRIN3A LBD mod 12*, Gli-Sufu antag -3 and MPTP block 8.
For Cc1ccc(S(=O)(=O)N2CCN(C)CC2c2ccccc2)cc1 (stereo unspecified) the results were Beta cell apopt 0, Mdm2 MdmX PPI 5, GRIN3A LBD mod -2, Gli-Sufu antag 3 and MPTP block 0.
Screening CCOC(=O)c1c(CSc2ccc(C)cc2)n(C)c2cc(Br)c(O)c(CN(C)C)c12 returned CSC inhib 97*, Beta cell apopt 3, Mdm2 MdmX PPI 31, GRIN3A LBD mod 2, Gli-Sufu antag 31 and MPTP block 1.
N#Cc1nc(-c2ccc(OCc3ccc(Cl)cc3)cc2)oc1NCCCn1ccnc1 was read as CSC inhib 31, Beta cell apopt -1, Mdm2 MdmX PPI 5, GRIN3A LBD mod 17*, Gli-Sufu antag 23 and MPTP block 1.
Screening Brc1ccc(/C=N/Nc2nc3ccccc3o2)cc1 returned CSC inhib 20, Beta cell apopt -1, Mdm2 MdmX PPI -69, GRIN3A LBD mod 28*, Gli-Sufu antag -73 and MPTP block 0.
`O=C(CC[C@H]1O[C@@H](n2ccc(=O)[nH]c2=O)[C@H](O)[C@@H]1O)N[C@H](Cc1ccccc1)C(=O)NCc1ccccc1` gave MPTP block -1.
CCN(CC)c1ccc(/C=N/N=C(c2ccccc2)c2ccccc2)c(O)c1 was read as CSC inhib 61, Beta cell apopt 13, Mdm2 MdmX PPI 7, GRIN3A LBD mod 1, Gli-Sufu antag 2 and MPTP block 5.
`CC1CCCC(NC(=O)COC(=O)c2cc(=O)[nH]c3ccccc23)C1C` (stereo unspecified) gave CSC inhib -20, Beta cell apopt 0, Mdm2 MdmX PPI 8, GRIN3A LBD mod 1, Gli-Sufu antag 1 and MPTP block 1.
Screening CN(C)c1ccc(/C=C/c2ccc3ccccc3n2)cc1 returned CSC inhib 84*, Beta cell apopt 76*, GRIN3A LBD mod -24, Gli-Sufu antag 28 and MPTP block 3.
For COc1cc(/C=N/NC(=O)c2cc(-c3ccc4c(c3)OCO4)n[nH]2)ccc1O the results were CSC inhib 75*, Beta cell apopt 42, Mdm2 MdmX PPI -4, GRIN3A LBD mod 28*, Gli-Sufu antag -16 and MPTP block 1.
Screening Cc1ccccc1NC(=O)Cc1nc(COC(=O)C(NC(=O)c2ccccc2C)C(C)C)cs1 (stereo unspecified) returned Mdm2 MdmX PPI 6, GRIN3A LBD mod 4, Gli-Sufu antag -1 and MPTP block 0.
CCCCN(CCCC)C1=Nc2ccccc2N/C1=C(/C#N)C(=O)OCC was read as CSC inhib -9, Beta cell apopt 5, Mdm2 MdmX PPI 5, GRIN3A LBD mod 17*, Gli-Sufu antag 9 and MPTP block 41.
For Cc1cc(Br)ccc1SCC(=O)OCC(O)=C(C#N)c1nc2ccccc2[nH]1 the results were GRIN3A LBD mod 4, Gli-Sufu antag 7 and MPTP block 0.
Screening CCN(CC)S(=O)(=O)c1ccc2c(c1)N(CC(=O)N1CCCC1)C(=O)CO2 returned CSC inhib -3, Beta cell apopt -1, Mdm2 MdmX PPI 9, GRIN3A LBD mod -1, Gli-Sufu antag 15 and MPTP block -1.
For CSCCC(NC(=O)OCc1ccccc1)C(=O)NCc1cccnc1 (stereo unspecified) the results were CSC inhib -9, Beta cell apopt 0, Mdm2 MdmX PPI 16, GRIN3A LBD mod -2, Gli-Sufu antag 1 and MPTP block 0.
C=CCc1c(C)nc(C)nc1N/N=C/c1ccc(N(C)C)cc1 was read as CSC inhib 9, Beta cell apopt 100*, Mdm2 MdmX PPI 0, GRIN3A LBD mod -3, Gli-Sufu antag 11 and MPTP block 1.
Screening CC(=O)c1ccc(NC(=O)[C@@H]2CCCN2C2=NS(=O)(=O)c3ccccc32)cc1 returned CSC inhib -9, Beta cell apopt 6, Mdm2 MdmX PPI 10, GRIN3A LBD mod -1, Gli-Sufu antag 8 and MPTP block -2.
`CCOC(=O)CNC(=O)CSc1nnc(C)c(=O)[nH]1` gave CSC inhib -8, Mdm2 MdmX PPI 18, GRIN3A LBD mod -1, Gli-Sufu antag -2 and MPTP block -1.
For COc1ccc(NC(=O)c2ccc(NC(=O)CN3CCN(c4ccccc4)CC3)cc2)cc1 the results were CSC inhib -16, Beta cell apopt -6, Mdm2 MdmX PPI 17, GRIN3A LBD mod 19* and MPTP block -1.
For O=C(/C=C/c1ccc2c(c1)OCO2)Nc1cccnc1 the results were CSC inhib 83*, Beta cell apopt -3, Mdm2 MdmX PPI -101, GRIN3A LBD mod -15, Gli-Sufu antag -90 and MPTP block -1.
For Cc1cc(C)c2[nH]c(=O)c(CN(Cc3cccs3)C(=S)NCc3ccco3)cc2c1 the results were CSC inhib 88*, Beta cell apopt 7, Mdm2 MdmX PPI 10, GRIN3A LBD mod -3, Gli-Sufu antag 13 and MPTP block 1.
For CCCCCNC(=O)C(CCc1ccccc1)n1c(=O)c(-c2ccccc2)nc2ccccc21 (stereo unspecified) the results were MPTP block 4.
For CC(=O)c1cccc(NC(=S)NC(=O)c2ccc(C)cc2)c1 the results were CSC inhib -7, Beta cell apopt -3, Mdm2 MdmX PPI -78, GRIN3A LBD mod 1, Gli-Sufu antag -112 and MPTP block 1.
